NLRP3 yeast inh = blocks the NALP3 inflammasome reconstituted in yeast; Yeast reconstituted NLRP3/ASC/caspase-1, beta-gal luminescence, 24 h; inhibition, % at 10 µM; 330,000 tested, 0.39% active; AID 2825;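 active = inhibition of 50% or more; inactive = inhibition below 50%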;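 also: plate controls were induced DMSO wells for no effect and uninduced yeast grown without galactose for full effect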
tim10-1 inh = inhibits growth of tim10-1 mutant yeast | S. cerevisiae tim10-1 ts strain growth, BacTiter-Glo, 24 h | AID 463190 | inhibition, % at 20 µM | 330,000 tested, 2.2% active;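 active = inhibition of at least 40%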;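 also: mutant grown at 25 °C; 0% = DMSO wells with yeast and 100% = wells holding no yeast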
NALP1 inh = NALP1 inhibition; S. cerevisiae NALP1/ASC/caspase-1 growth, X-gal OD620, 72 h; AID 2071; inhibition, % at 10 µM; 280,000 tested, 0.61% active; in the data active = inhibition mostly above about 24%, no sharp cut-off; inactive = mostly below about 32%
TIM10 inh = TIM10 yeast growth inhibition; AID 463195; S. cerevisiae TIM10 strain growth, BacTiter-Glo luminescence, 24 h; 330,000 tested, 1.4% active; inhibition, % at 10 µM;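 active = inhibition of 40% or more at the single tested concentration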;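 also: wild-type TIM10 isogenic control strain grown at permissive 25 °C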
tim23-1 inh = tim23-1 yeast growth inhibition; S. cerevisiae tim23-1 growth, BacTiter-Glo luminescence, 24 h; inhibition, % at 20 µM; 330,000 tested, 1.3% active;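 active = growth inhibition of the mutant yeast at or above 50%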;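 also: temperature-sensitive mutant grown at 25 °C; plate controls were DMSO-treated mutant yeast for no effect and medium wells lacking yeast for full effect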
tim10 confirm = confirmation of TIM10 yeast growth inhibitors. shares compounds with TIM10 inh. S. cerevisiae tim10 strain growth, BacTiter-Glo luminescence, 24 h. inhibition, % at 10 µM. 4,600 tested, 63% active. AID 463215;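 active = inhibition of yeast growth at or above a set limit in either of two replicates at 10 µM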;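 also: this counterscreen used the strain with wild-type TIM10; 0% = yeast with DMSO and 100% = medium wells lacking yeast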
tim23-1 confirm = confirmation of tim23-1 mutant yeast growth inhibitors; shares compounds with tim23-1 inh; S. cerevisiae tim23-1 growth, BacTiter-Glo luminescence, 24 h; inhibition, % at 20 µM; 4,400 tested, 83% active; AID 463218;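 active = inhibition above about 39% in either of two replicate wells at 20 µM, limit read from the data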;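 also: temperature-sensitive tim23-1 mutant grown at 25 °C; 0% = DMSO wells with yeast and 100% = medium wells without yeast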
Starred values were filed as active, the others as inactive. Compounds with a hit are over-represented: about 4% of the library has one in this group of screens.

Results for CN1CCc2cc3c(c4c2[C@H]1[C@H](O)c1ccccc1-4)OCO3 ?
NLRP3 yeast inh: 35.6; tim10-1 inh: 35.7; NALP1 inh: -6.9; TIM10 inh: 53.1*; tim23-1 inh: 57.9*; tim10 confirm: 68.1*; tim23-1 confirm: 62.6*

Results for N#Cc1nc(-c2ccccc2F)oc1NCc1ccccc1 ?
NLRP3 yeast inh: 28.9; tim10-1 inh: 36.2; NALP1 inh: -30.2; TIM10 inh: 3.6; tim23-1 inh: 47.2

What do the screens show for `Cc1cccc(NC(=O)C2SC(=Nc3c(C)cccc3C)C(C(=O)N3CCOCC3)=C2N)c1` (stereo not drawn)?
NLRP3 yeast inh: 14.7; tim10-1 inh: 13.6; NALP1 inh: 26.6; TIM10 inh: 9.2; tim23-1 inh: 0.8

What do the screens show for `CC(=O)c1ccc(OCCCC(=O)Nc2cc(Cl)ccc2-n2cncn2)cc1`?
NLRP3 yeast inh: 12.1; tim10-1 inh: -9.4; NALP1 inh: 21.9; TIM10 inh: 36.9; tim23-1 inh: -1.0

How did CCOC(=O)c1sc(NC(=O)c2ccccc2)cc1C do in these assays?
NLRP3 yeast inh: 32.6; tim10-1 inh: 5.5; NALP1 inh: 6.9; TIM10 inh: 49.8*; tim23-1 inh: 64.0*; tim10 confirm: 32.1*; tim23-1 confirm: 72.3*

How did COCCNC(=O)C(c1ccc(Cl)cc1)N(C(=O)Cn1nnc2ccccc21)c1cccnc1 (stereo not drawn) do in these assays?
NLRP3 yeast inh: 2.7; tim10-1 inh: -6.3; NALP1 inh: 0.5; TIM10 inh: -9.3; tim23-1 inh: 8.9

How did CC(C)NC(=S)N/N=C/c1cc(Br)ccc1O do in these assays?
NLRP3 yeast inh: 6.0; tim10-1 inh: 39.1; NALP1 inh: 37.1; TIM10 inh: 55.5*; tim23-1 inh: 55.1*; tim10 confirm: -9.7; tim23-1 confirm: -5.6

How did CS(=O)(=O)N(CC(=O)NCCSCc1ccccc1Cl)c1ccc(F)cc1 do in these assays?
NLRP3 yeast inh: 8.7; tim10-1 inh: 4.7; NALP1 inh: 1.5; TIM10 inh: 2.3; tim23-1 inh: 21.6

Results for CCOc1ccc(NC(=O)COC(=O)CC2CCCCC2)cc1 ?
NLRP3 yeast inh: 11.9; tim10-1 inh: -21.4; TIM10 inh: 15.0; tim23-1 inh: 30.9

How did O=Cc1ccccc1OCCCOc1cccc2cccnc12 do in these assays?
NLRP3 yeast inh: 30.9; tim10-1 inh: 33.2; NALP1 inh: 4.9; TIM10 inh: 49.5*; tim23-1 inh: 76.3*; tim10 confirm: 52.4*; tim23-1 confirm: 78.7*

How did Cc1cccc(/C(N)=N/OC(=O)c2ccc(Cl)cc2Cl)c1 do in these assays?
NLRP3 yeast inh: 22.8; tim10-1 inh: 1.5; NALP1 inh: 51.8; TIM10 inh: 85.5*; tim23-1 inh: 65.9*; tim10 confirm: 87.6*; tim23-1 confirm: 39.8*

How did N#Cc1nc(-c2ccccc2F)oc1NCCc1ccccc1 do in these assays?
NLRP3 yeast inh: 31.2; tim10-1 inh: 35.9; NALP1 inh: 9.8; TIM10 inh: 66.3*; tim23-1 inh: 56.6*; tim10 confirm: 60.7*; tim23-1 confirm: 77.9*

What do the screens show for `Cc1ccccc1-n1nc(C(=O)c2cccs2)cc(-c2nc3ccccc3[nH]2)c1=N`?
NLRP3 yeast inh: 4.6; tim10-1 inh: 35.7; NALP1 inh: -7.4; TIM10 inh: 28.9; tim23-1 inh: 25.3

Results for COCCCN(C(=O)c1ccccc1F)c1nc(-c2ccc(OC)cc2)cs1 ?
NLRP3 yeast inh: 17.8; tim10-1 inh: 12.1; NALP1 inh: -3.8; TIM10 inh: -3.3; tim23-1 inh: 28.8

What do the screens show for `COc1ccc2c(c1)[C@@H]1[C@H](CO2)[C@H](c2ccccc2)[C@]2(C)C(=O)Nc3ccc(C)cc3C(=O)N12`?
NLRP3 yeast inh: 4.9; tim10-1 inh: 34.7; TIM10 inh: 42.2*; tim23-1 inh: 58.4*; tim10 confirm: 35.2*; tim23-1 confirm: 57.0*

Results for CN(C(=O)c1cc2ccccc2cc1O)C1CCCCC1 ?
NLRP3 yeast inh: 21.2; tim10-1 inh: 27.7; NALP1 inh: 20.2; TIM10 inh: 15.7; tim23-1 inh: 41.5

How did O=[N+]([O-])c1ccc(COc2ccc(-c3[nH]ncc3-c3ccccc3)c(O)c2)cc1 do in these assays?
NLRP3 yeast inh: 21.3; tim10-1 inh: 17.4; NALP1 inh: 19.8; TIM10 inh: 5.0; tim23-1 inh: 3.8

How did Oc1c(Cl)cc(Cl)cc1C=Nc1ccc(N2CCOCC2)cc1 do in these assays?
NLRP3 yeast inh: 14.7; tim10-1 inh: 16.3; NALP1 inh: 23.9; TIM10 inh: 65.7*; tim23-1 inh: 73.9*; tim10 confirm: 17.5; tim23-1 confirm: 38.5*

Results for CN1C(=S)N(c2cccnc2)C(=O)/C1=C\c1ccc(C(C)(C)C)cc1 ?
NLRP3 yeast inh: 27.9; tim10-1 inh: 32.7; NALP1 inh: 12.0; TIM10 inh: 55.0*; tim23-1 inh: 55.2*; tim10 confirm: 55.8*; tim23-1 confirm: 46.5*

What do the screens show for `C=CCOc1cccc(C(=O)/C=C2/C(=O)Nc3ccccc32)c1`?
NLRP3 yeast inh: 22.6; tim10-1 inh: 20.7; NALP1 inh: -3.4; TIM10 inh: 85.1*; tim23-1 inh: 75.5*; tim10 confirm: 79.7*; tim23-1 confirm: -5.5

How did CCOc1ccc(C(CC(=O)O)NC(=O)Cc2ccc(Cl)cc2)cc1 (stereo not drawn) do in these assays?
NLRP3 yeast inh: 1.4; tim10-1 inh: 15.8; NALP1 inh: 31.1; TIM10 inh: -12.3; tim23-1 inh: 12.5

How did O=C(N/N=C/c1cc(Br)ccc1O)c1ccccc1Cl do in these assays?
NLRP3 yeast inh: 16.8; tim10-1 inh: 35.5; NALP1 inh: 59.1*; TIM10 inh: 64.9*; tim23-1 inh: 78.9*; tim10 confirm: -34.0; tim23-1 confirm: 68.8*

What do the screens show for `O=C1OC(Nc2cc(Br)cc3cccnc23)c2ccccc21` (stereo not drawn)?
NLRP3 yeast inh: 14.7; tim10-1 inh: 7.7; NALP1 inh: 18.6; TIM10 inh: 14.5; tim23-1 inh: -1.3

How did S=C(NC1CC1)NC1CCCc2ccccc21 (stereo not drawn) do in these assays?
NLRP3 yeast inh: 20.3; tim10-1 inh: -1.5; NALP1 inh: -5.1; TIM10 inh: 8.4; tim23-1 inh: 16.2

What do the screens show for `N/C(=N\OC(=O)c1ccc(Cl)cc1Cl)c1ccc(Cl)cc1`?
NLRP3 yeast inh: 22.2; tim10-1 inh: 34.3; NALP1 inh: 11.9; TIM10 inh: 78.9*; tim23-1 inh: 82.3*; tim10 confirm: 84.7*; tim23-1 confirm: 66.7*

How did COc1cc([N+](=O)[O-])cc2sc(NC(=O)c3c(F)cccc3F)nc12 do in these assays?
NLRP3 yeast inh: -6.3; tim10-1 inh: 37.1; NALP1 inh: 0.0; TIM10 inh: 47.0*; tim23-1 inh: 51.7*; tim10 confirm: 43.6*; tim23-1 confirm: 50.7*

Results for COc1ccc(S(=O)(=O)Oc2ccccc2C(N)=O)cc1 ?
NLRP3 yeast inh: 12.2; tim10-1 inh: -1.4; TIM10 inh: 7.6; tim23-1 inh: -10.2

What do the screens show for `COC(=O)c1ccc(NC2=C(Cl)C(=O)OC2OC(=O)c2ccccc2)cc1` (stereo not drawn)?
NLRP3 yeast inh: 16.1; tim10-1 inh: 35.6; NALP1 inh: 16.6; TIM10 inh: 41.0*; tim23-1 inh: 50.3*; tim10 confirm: 24.9; tim23-1 confirm: 42.8*
